Assay outcomes: PubChem BioAssay, National Center for Advancing Translational Sciences (NCATS)
Only some compounds are listed: those with a hit (about 0.59% of all), similar ones and a draw of the others.
PINK1 modulator: modulators of PINK1 expression | PINK1 immunofluorescence, high-content cytometry, 24 h | 410,000 compounds, 0.2% hits | Potency, µM (series often up to 76.6 µM), for inactives: at the top dose activation (PINK1 increase), hits mostly activators; active = well fitted activation curve with a large enough effect; inconclusive = small, poorly fitted or top-dose-only effect; cell line not stated here; note: potency is the fitted concentration of half-maximal effect; % of control where 0% means no effect; nearly all actives have a fitted effect of over 65% in size
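A stable cell line was treated with compounds at 5 concentrations for 24 hours, with CCCP as control. PINK1 levels and mitochondrial localization were measured by immunofluorescence with mitochondrial, cell and nuclear markers after fixation, read by laser-scanning cytometry.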
Vif-APOBEC3G blk: blocks the Vif interaction with human APOBEC3G; 410,000 compounds, 0.076% hits; Potency, µM (series often up to 46.1 µM), without a hit: at the highest dose activity, negative = active, hits mostly inhibitors; Q9HC16; AID 602310; HeLa A3G-eYFP + Vif (tagged APOBEC3G with the HIV-1 protein that degrades it), YFP fluorescence, overnight; note: potency is the fitted concentration of half-maximal effect; % is set by controls: 0 for no effect and ±100 for the full control effect; nearly all actives have a fitted effect of over 60% in size
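Read-out is eYFP fluorescence (Ex 488/Em 500-530) from Vif-expressing HeLa A3G-eYFP cells; more signal means A3G escaped Vif-mediated degradation. Cells plated overnight, compound pinned in, incubated overnight at 37 deg C.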
LDHA block: LDHA (human) enzyme inhibition; purified LDHA, NADH/diaphorase-resazurin fluorescence; stronger effect = lower value; activity change, % (values are at about 110 or 230 µM); 480,000 compounds, 0.15% hits; in the data active = activity change below about -30%; inconclusive = mostly about -25% to -30%;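 note: plate controls were DMSO wells for no effect and wells without enzyme for full effect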
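Human LDH5 (2 nM) was incubated with 0.06 mM NADH and 0.2 mM pyruvate for 5 min at room temperature in Tris pH 7.4. Remaining NADH was coupled through diaphorase/resazurin, and resorufin fluorescence was read at 0 and 20 min.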
mIDH1 inhibitor: human IDH1 R132H inhibition; O75874; IDH1-R132H enzyme, NADPH consumption, diaphorase/resazurin fluorescence; Potency, µM (highest dose often 76.6 µM), inactives show at the top dose activity change, negative = inhibition, most hits filed as inhibitors; 390,000 compounds, 0.093% hits; note: potency is the fitted concentration of half-maximal effect; % is set by controls: 0 for no effect and ±100 for the full control effect; nearly all actives have a fitted effect of over 65% in size
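IDH1-R132H (0.5 ug/mL) preincubated 30 min with compound, then NADPH (0.016 mM) and alpha-KG (2 mM) added; 80 min at RT, pH 7.5. Remaining NADPH coupled via diaphorase/resazurin to fluorescence (540/590 nm); concentration-response curves normalized to no-enzyme control.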
PTHR1 agonist: agonists of human PTHR1 parathyroid hormone receptor; Q03431; HEK293 GP2 PTHR1 cells, GloSensor cAMP luminescence, 1 h; Potency, µM (titrated, usually from 115 µM), without a hit: at the highest dose activation, usual class: activators; 410,000 compounds, 0.075% hits; note: potency is the fitted concentration of half-maximal effect; nearly all actives have a fitted effect of over 55% in size
Target sequence (Q03431 whole entry, looked up): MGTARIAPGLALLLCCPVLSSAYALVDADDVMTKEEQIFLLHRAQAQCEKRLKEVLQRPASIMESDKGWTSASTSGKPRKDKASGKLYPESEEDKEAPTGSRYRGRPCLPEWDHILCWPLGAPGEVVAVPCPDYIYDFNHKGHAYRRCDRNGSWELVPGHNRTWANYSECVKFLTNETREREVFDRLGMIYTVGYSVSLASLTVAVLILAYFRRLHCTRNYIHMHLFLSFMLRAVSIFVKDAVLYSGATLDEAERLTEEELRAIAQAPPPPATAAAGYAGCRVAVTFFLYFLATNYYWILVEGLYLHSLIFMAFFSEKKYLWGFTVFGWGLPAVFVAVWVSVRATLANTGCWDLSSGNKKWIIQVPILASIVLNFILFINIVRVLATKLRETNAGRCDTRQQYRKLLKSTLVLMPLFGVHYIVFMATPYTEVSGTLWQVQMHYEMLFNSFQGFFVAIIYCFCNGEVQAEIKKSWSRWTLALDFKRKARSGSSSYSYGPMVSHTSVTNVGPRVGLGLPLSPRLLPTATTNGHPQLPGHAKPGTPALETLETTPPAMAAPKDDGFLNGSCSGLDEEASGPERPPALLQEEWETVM
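HEK-293-derived GP2 cells expressing PTHR1 and a GloSensor cAMP reporter, 3,000/well, plated overnight, given luciferin plus IBMX (each 0.5 mM as added) for 1 h at 37 °C, then compound for 1 h at 37 °C. Luminescence was read after 15 min at room temperature.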
Vif-A3F inh: blocks the Vif interaction with APOBEC3F. HeLa A3F-eYFP + Vif (tagged APOBEC3F with the HIV-1 protein that degrades it), YFP fluorescence increase. Potency, µM (top dose mostly 46.1 µM), for the others: top-dose activity, negative = active. 390,000 compounds, 0.2% hits; note: potency is the fitted concentration of half-maximal effect; % of control where 0% means no effect; nearly all actives have a fitted effect of over 65% in size
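HeLa cells stably expressing A3F-eYFP plus Vif, plated and incubated overnight at 37 deg C, then exposed to compounds overnight at 37 deg C. Blocked degradation read as raised yellow fluorescence (Ex 488/Em 500-530).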
IDH1 autofl: interferes with resorufin fluorescence in IDH1 counter-screen. shares compounds with mIDH1 inhibitor. Resorufin detection reagent fluorescence interference, cell-free. inhibition of signal, % at 51.2 µM. 750 tested, under 10 active;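 note: 0% = wells with normal resorufin and full inhibition = wells lacking resorufin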
IDH1 WT: wild-type IDH1 (human) inhibition counterscreen. shares compounds with mIDH1 inhibitor. WT IDH1 enzyme, NADPH diaphorase/resazurin fluorescence. Potency, µM (highest dose often 115 µM), for inactives: at the highest dose activity change, negative = inhibition, most hits filed as inhibitors. 750 compounds, 9% hits. AID 623995;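 note: potency is the fitted concentration of half-maximal effect; 0% = full WT IDH1 enzyme control and full inhibition = no enzyme wells; nearly all actives have a fitted effect of over 55% in size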
mIDH1 confirm: confirmation of human mutant IDH1 inhibitors; shares compounds with mIDH1 inhibitor; IDH1 R132H enzyme, NADPH diaphorase/resazurin fluorescence; Potency, µM (top dose mostly 76.6 µM), inactives show at the highest dose activity change, negative = inhibition, actives largely listed as inhibitors; 750 compounds, 83% hits; AID 624002; note: potency is the fitted concentration of half-maximal effect; nearly all actives have a fitted effect of over 50% in size
* = called active by the depositor; i = inactive; ? = inconclusive; nt = not tested or not shown; [ ] = another dose, or the depositor's remark. Unless noted, calls come from the whole dose curve; as a rule, active = well fitted curve in the direction sought with a large enough effect; inconclusive = small, poorly fitted or top-dose-only effect, or another doubt; inactive = no such curve, though single readings can be large; an effect the other way counts as inactive or inconclusive.

SMILES	PINK1 modulator	Vif-APOBEC3G blk	LDHA block	mIDH1 inhibitor	PTHR1 agonist	Vif-A3F inh	IDH1 autofl	IDH1 WT	mIDH1 confirm
COc1cccc(-c2coc3c(C)c4oc(=O)c(CCC(=O)O)c(C)c4cc23)c1	-2%	-24%	-6	26µM*	-18%	-7%	12	35µM*	25µM*
CCC(CC)=NNc1cccc([N+](=O)[O-])c1	0%	-3%	3	2%	i	-1%	nt	nt	nt
Cc1ccc(Nc2cc(C)c(C#N)c3nc4ccccc4n23)c(C)c1	2%	-1%	-2	40µM*	-24%	2%	1	-2%	14µM*
N#C/C(=C\c1ccc(N2CCCCC2)o1)C(N)=O	?	?	4	0%	i	?	nt	nt	nt
O=C1c2[nH]nc(-c3ccc(Br)cc3)c2C(c2cccc(O)c2)N1c1ccc(Cl)cc1 (stereo not drawn)	-2%	-15%	-12	40µM*	-19%	1%	-6	1%	20µM*
CCN(CC)S(=O)(=O)c1ccc(Cl)c(C(=O)Nc2c(C)cc(C)cc2Cl)c1	nt	nt	-5	nt	nt	nt	nt	nt	nt
O=C(NCCCc1nc2ccccc2n1Cc1ccccc1Cl)c1ccco1	0%	1%	-2	-10%	-19%	1%	nt	nt	nt
CC(C)Cn1c(=O)c2sccc2n(CC(=O)NCC2CCCO2)c1=O (stereo not drawn)	nt	nt	-3	nt	nt	nt	nt	nt	nt
Cc1ccccc1N(C(=O)c1snc(C(N)=O)c1N)C(C(=O)NC1CCCC1)c1ccco1 (stereo not drawn)	2%	-1%	-11	?	i	5%	2	13%	40µM*
CC(=O)NS(=O)(=O)c1ccc(N=c2ssc3c2-c2cc(C)ccc2NC3(C)C)cc1	-2%	-2%	-2	?	-45%	6%	2	4%	45µM*
Cc1ccc(S(=O)(=O)c2nnn3c2nc(NC(C)c2ccccc2)c2sccc23)cc1 (stereo not drawn)	1%	-4%	5	?	-58%	2%	-9	2%	14µM*
CC(C)CCSc1nc(N2CCOCC2)c2c(c1C#N)CC(C)(C)OC2	26%[38.3 µM]	0%	9	16µM*	i	-5%	-10	11%	7.9µM*
CC1CC(C)CN(CCOc2cccc(Cl)c2Cl)C1 (stereo not drawn)	10%	-5%	-12	0%	18%	-7%	nt	nt	nt
O=C1NC[C@H](Cc2ccccc2)N(C[C@H]2CCCN2C[C@H](Cc2ccccc2)N2C[C@H](Cc3ccccc3)N(CCc3ccccc3)C(=O)C2=O)C1=O	1%	?	0	?	-80%	-15%	0	1%	28µM*
Cc1ccccc1-c1noc(C(C)NC(=O)c2ccccc2F)n1 (stereo not drawn)	nt	nt	1	nt	nt	nt	nt	nt	nt
Cc1cccc(OC(C)C(=O)Nc2nonc2-c2ccc(Br)cc2)c1C (stereo not drawn)	18%	nt	-1	nt	-52%	nt	nt	nt	nt
COCCn1c(SCC(=O)c2ccc(Cl)cc2)nnc1-c1ccc(Cl)cc1	nt	nt	10	nt	nt	nt	nt	nt	nt
COc1cccc(/C=C(\C#N)c2nc3ccccc3o2)c1	nt	nt	-9	nt	nt	nt	nt	nt	nt
Cc1ccc(/C=N/NC(=O)c2ccccc2)cc1	nt	nt	1	nt	nt	nt	nt	nt	nt
O=C(N/N=C/c1cc(-c2ccccc2)sc1Cl)c1ccccc1	nt	nt	5	nt	nt	nt	nt	nt	nt
CC(=O)C1=C(c2ccc(Cl)c(Cl)c2)N(C(C)=O)n2cnnc2S1	?	3%	-25	45µM*	-2%	1%	-9	432%	20µM*
Cn1ncc2c(Nc3cccc(Cl)c3)nc(Nc3cccc(Cl)c3)nc21	-1%	-6%	-2	?	i	15%	-19	?	5.6µM*
CCOc1ccc(C2c3c(-c4cc(C)ccc4O)n[nH]c3C(=O)N2Cc2cccnc2)cc1OCC (stereo not drawn)	8%	-8%	1	?	14%	-4%	-3	0%	35µM*
O=C(COC(=O)c1ccccn1)Nc1ccccc1OC(F)F	1%	-4%	0	2%	i	?	nt	nt	nt
Cc1ccc(C(C(=O)NC2CCCC2)N(Cc2ccc(F)cc2)C(=O)c2snc(C(N)=O)c2N)o1 (stereo not drawn)	4%	3%	-1	?	i	2%	-12	11%	?
SMILES	PINK1 modulator	Vif-APOBEC3G blk	LDHA block	mIDH1 inhibitor	PTHR1 agonist	Vif-A3F inh	IDH1 autofl	IDH1 WT	mIDH1 confirm
Cc1c(C)c2c(OCC(=O)O)cc3c(c2oc1=O)CCC(C)(C)O3	1%	-8%	-1	?	i	-2%	1	?	18µM*
COc1ccccc1N(C(=O)c1snc(C(N)=O)c1N)C(C(=O)NCc1ccccc1)c1ccc(O)cc1 (stereo not drawn)	-1%	-12%	-9	58µM*	-5%	-13%	6	-2%	22µM*
CCOC(=O)Cc1csc(NC(=O)c2csc(C)c2)n1	0%[38.3 µM]	2%	-3	1%	i	-7%	nt	nt	nt
CCc1ccc(NC(=O)CN(c2cccc(C)c2C)S(C)(=O)=O)cc1	nt	nt	1	nt	nt	nt	nt	nt	nt
COc1ccc(-c2coc3cc4oc(=O)c(CC(=O)O)c(C)c4cc23)cc1	1%	1%	-4	19%	i	3%	nt	nt	nt
CCOC(=O)CSC1=NC(=O)/C(=C/c2ccc(Br)cc2)S1	1%	-15%	-11	?	-19%	2%	1	71µM*	35µM*
COc1ccc(-c2ccc3c(N)c(C(=O)Nc4ccc(C(F)(F)F)cc4)sc3n2)cc1OC	13%	-29%	0	-2%	i	-2%	nt	nt	nt
Cc1ccc(-c2csc(N3CCC[C@@H]3C(=O)NCCn3c(C(F)(F)F)nc4ccccc43)n2)cc1	4%	-4%	0	21%	?	-2%	nt	nt	nt
Cc1nnsc1NC(=O)OCc1ccc(C(C)(C)C)cc1	0%	-1%	-2	?	-27%[57.5 µM]	nt	3	2%	-3%
